According to PubChem BioAssay AID1159580 (chemical genetic matrix, 2015):
Where “and” joins values, the source holds several entries; their conditions need not be identical. Equal entries are not always repeated. Among all 5,500 compounds or so, about 2,000 (36%) were called active. About 18% were inconclusive and are not listed. No stated cut-off is given here; in the data, active means normalized growth mostly below about 0.91 (no sharp cut-off); inconclusive means no clear call, values can overlap the other calls; inactive means mostly above about 0.92. Some of the results follow.

Assay: chemical genetic growth profiling, strain panel (AID 1159580);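 further: tested at 20 µM; growth read once vehicle control cultures reached saturation at 30 °C; 1 = growth at the plate median or of vehicle wells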
Details: S. cerevisiae deletion strains, growth OD

Measured: normalized growth

CCC(=O)O[C@H]1[C@H](O[C@@H]2[C@@H](C)[C@H](O[C@H]3C[C@@](C)(OC)[C@@H](O)[C@H](C)O3)[C@@H](C)C(=O)O[C@H](CC)[C@@](C)(O)[C@H](O)[C@@H](C)C(=O)[C@H](C)C[C@@]2(C)O)O[C@H](C)C[C@@H]1N(C)C
inactive: locus YAL013W, strain DEP1, stronger effect = lower value 0.996 | locus YAL021C, strain ccr4, stronger effect = lower value 0.958 | locus YAL026C, strain drs2, stronger effect = lower value 0.942 | locus YAL030W, strain snc1, stronger effect = lower value 0.984 | locus YBL061C, strain skt5, stronger effect = lower value 0.973 | locus YBR171W, strain sec66, stronger effect = lower value 1.01 | locus YBR229C, strain ROT2, stronger effect = lower value 1.02 | locus YCL029C, strain bik1, stronger effect = lower value 0.988 | locus YCL061C, strain MRC1, stronger effect = lower value 0.949 | locus YCR088W, strain abp1, stronger effect = lower value 1.02 | locus YDL005C, strain med2, stronger effect = lower value 0.984 | locus YDL035C, strain GPR1, stronger effect = lower value 0.915 | locus YDL040C, strain nat1, stronger effect = lower value 1.01 | locus YDL074C, strain BRE1, stronger effect = lower value 0.809 | locus YDL101C, strain DUN1, stronger effect = lower value 0.959 | locus YDL134C, strain PPH21, stronger effect = lower value 0.91 | locus YDL185W, strain tfp1, stronger effect = lower value 1.01 | locus YDL192W, strain arf1, stronger effect = lower value 1 | locus YDR001C, strain nth1, stronger effect = lower value 1.02 | locus YDR069C, strain doa4, stronger effect = lower value 1.04 | locus YDR101C, strain arx1, stronger effect = lower value 1 | locus YDR162C, strain NBP2, stronger effect = lower value 0.944 | locus YDR297W, strain sur2, stronger effect = lower value 0.942 | locus YDR318W, strain mcm21, stronger effect = lower value 0.99 | locus YDR334W, strain swr1, stronger effect = lower value 0.957 | locus YDR388W, stronger effect = lower value 0.972 | locus YDR502C, strain sam2, stronger effect = lower value 1.01 | locus YEL037C, strain rad23, stronger effect = lower value 0.971 | locus YEL061C, strain CIN8, stronger effect = lower value 0.97 | locus YER015W, strain faa2, stronger effect = lower value 0.975 | locus YER016W, strain bim1, stronger effect = lower value 0.965 | locus YER110C, stronger effect = lower value 0.967 | locus YER155C, strain BEM2, stronger effect = lower value 1.03 | locus YER167W, strain BCK2, stronger effect = lower value 0.971 | locus YFR010W, strain ubp6, stronger effect = lower value 0.911 | locus YGL078C, strain dbp3, stronger effect = lower value 0.995 | locus YGL086W, strain mad1, stronger effect = lower value 0.994 | locus YGL167C, strain pmr1, stronger effect = lower value 1 | locus YGL173C, strain kem1, stronger effect = lower value 0.938 | locus YGL227W, strain vid30, stronger effect = lower value 1.01 | locus YGL248W, strain PDE1, stronger effect = lower value 0.918 | locus YGR135W, strain pre9, stronger effect = lower value 0.92 | locus YHR027C, strain rpn1, stronger effect = lower value 1 | locus YHR030C, strain SLT2, stronger effect = lower value 1.02 and 0.875 | locus YHR079C, strain IRE1 (second series), stronger effect = lower value 1.01 | locus YHR079C, strain IRE1, stronger effect = lower value 0.874 | locus YHR094C, strain hxt1, stronger effect = lower value 1.01 | locus YHR129C, strain ARP1, stronger effect = lower value 0.99 | locus YHR200W, strain rpn10, stronger effect = lower value 1.01 | locus YIL073C, strain SPO22, stronger effect = lower value 1.05 | locus YIL125W, strain kgd1, stronger effect = lower value 1.02 | locus YIR030C, strain dcg1, stronger effect = lower value 1.02 | locus YJL092W, strain hpr5, stronger effect = lower value 1.01 | locus YJL095W, strain BCK1 (second series), stronger effect = lower value 0.993 | locus YJL115W, strain asf1, stronger effect = lower value 1.03 | locus YJL134W, strain LCB3, stronger effect = lower value 1.02 | locus YJL154C, strain vps35, stronger effect = lower value 1.01 | locus YJL168C, strain set2, stronger effect = lower value 1.01 | locus YJL187C, strain SWE1 (second series), stronger effect = lower value 0.967
0.975 (inactive) and 0.864 (active): locus YJL095W, strain BCK1, stronger effect = lower value
active: locus YBR009C, strain hhf1, stronger effect = lower value 0.797 | locus YBR021W, strain FUR4, stronger effect = lower value 0.232 | locus YBR023C, strain chs3, stronger effect = lower value 0.894 | locus YBR231C, strain swc5, stronger effect = lower value 0.836 | locus YBR279W, strain paf1, stronger effect = lower value 0.911 | locus YCL011C, strain gbp2, stronger effect = lower value 0.823 | locus YCL016C, strain dcc1, stronger effect = lower value 0.912 | locus YCL069W, strain vba3, stronger effect = lower value 0.899 | locus YDR137W, strain rgp1, stronger effect = lower value 1.18 [resistant] | locus YDR159W, strain sac3, stronger effect = lower value 0.826 | locus YDR195W, strain ref2 1.22 [resistant] | locus YDR335W, strain msn5, stronger effect = lower value 0.877 | locus YDR392W, strain spt3, stronger effect = lower value 0.292 | locus YEL003W, strain gim4, stronger effect = lower value 0.862 | locus YEL061C, strain CIN8 (second series), stronger effect = lower value 0.875 | locus YER111C, strain swi4, stronger effect = lower value 0.867 | locus YER155C, strain BEM2 (second series), stronger effect = lower value 0.32 | locus YGL240W, strain doc1, stronger effect = lower value 0.731 | locus YGL253W, strain hxk2, stronger effect = lower value 0.671 | locus YGR078C, strain PAC10, stronger effect = lower value 0.797 | locus YGR252W, strain gcn5, stronger effect = lower value 0.695 | locus YHR013C, strain ard1, stronger effect = lower value 0.722 | locus YHR142W, strain chs7, stronger effect = lower value 0.7 | locus YIL066C, strain RNR3, stronger effect = lower value 0.8 | locus YJL129C, strain trk1, stronger effect = lower value 0.7 | locus YJL164C, strain tpk1, stronger effect = lower value 0.832 | locus YJL166W, strain qcr8, stronger effect = lower value 0.813 | locus YJR043C, strain POL32, stronger effect = lower value 0.832
